HCMV antiviral = blocks human cytomegalovirus replication; 4.5% of 410,000 active; HFF cells, HCMV-luciferase reporter, 72 h; active compounds read low; activity change, negative = inhibition, % at 57.5 µM; AID 1259415; in the data active = activity change below about -60%; inconclusive = no clear call, values can overlap the other calls; inactive = above about -39%; note: % is set by controls: 0 for no effect and ±100 for the full control effect
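Human foreskin fibroblasts infected with luciferase-reporter HCMV at MOI 1 PFU/cell, compounds at two doses. Luciferase measured 72 h post infection; normalized to buffer-only basal and Salinomycin (10uM) controls.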
Shiga inhibitor = inhibitors of Shiga toxin in Vero cells; AID 2315; Vero cells, Shiga toxin protein synthesis inhibition reporter; inhibition, % at 38.7 µM; 9.2% of 290,000 active; in the data active = inhibition mostly above about 28%, no sharp cut-off; inactive = mostly below about 43%; note: 0% is about no effect
Pf growth 96h = P. falciparum growth inhibition at 96 hours; P. falciparum luciferase reporter growth, 96 h; Potency, µM (series often up to 28.7 µM), inactives show at the top dose activity change, negative = inhibition, actives largely listed as inhibitors; 6.9% of 320,000 active; AID 504834; note: potency is the fitted concentration of half-maximal effect; % is set by controls: 0 for no effect and ±100 for the full control effect
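Two parasite generations (96 h, 37 C, 5% CO2) of compound exposure in infected erythrocytes (0.05% parasitemia, 2% hematocrit). Luciferase-reporter P. falciparum; decreased luminescence indicates inhibited growth, aimed at apicoplast-acting delayed death.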
Cycloheximide cs = counter-screen hit for Shiga toxin inhibitors, cycloheximide; cell reporter, cycloheximide protein synthesis inhibition counterscreen; max response, %; 12% of 300,000 active; AID 2314; in the data active = max response mostly above about 13%, no sharp cut-off; inactive = mostly below about 14%; note: read at 38.3 µM for the half of the compounds with a filed dose; 0% is about no effect
Pf growth 48h = P. falciparum growth inhibition at 48 hours (one generation). P. falciparum luciferase growth in erythrocytes, 48 h. Potency, µM (doses to about 28.7 µM), for inactives: at the highest dose activity change, negative = inhibition, most hits filed as inhibitors. 5.9% of 310,000 active. AID 504832; note: potency is the fitted concentration of half-maximal effect; % is set by controls: 0 for no effect and ±100 for the full control effect
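Luciferase-expressing P. falciparum in infected erythrocytes (2% hematocrit, 0.1% parasitemia final) in RPMI 1640/0.5% Albumax were exposed to compound for 48 hours at 37 C, 5% CO2; growth read as luminescence.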
* marks the source's active call; other numbers are inactive results; ? = inconclusive; / = not tested or not shown; + = active, no number; [ ] = another dose, or the depositor's remark. Only some compounds are listed: those with a hit (about 20% of all), similar ones and a draw of the others. Unless noted, calls come from the whole dose curve; as a rule, active = well fitted inhibition curve with a large enough effect; inconclusive = small, poorly fitted or top-dose-only effect, or another doubt; inactive = no such curve, though single readings can be large or run the other way.

SMILES | HCMV antiviral | Shiga inhibitor | Pf growth 96h | Cycloheximide cs | Pf growth 48h
CCc1noc(C)c1C(=O)N(CC)CC(=O)NCc1ccc(Cl)cc1 | ? | / | -10% | / | 12%
O=C(NCc1ccccc1F)C1CCCN(S(=O)(=O)c2ccc(-n3cnnn3)cc2)C1 (centres undefined) | -77* | -7 | -6% | -1 | 14%
S=c1[nH]c2ncccc2o1 | 35 | 14 | 2.1µM* | 2 | -7%
COc1cc(CC(=O)OCC(=O)Nc2ccc3c(c2)OCO3)cc(OC)c1OC | -10 | -14 | -20% | -1 | 14%
Cc1nnc2c3ccccc3c(-c3ccc(O)cc3)nn12 | 34 | -7 | 2% | -3 | /
CC(=O)Nn1c(C)nnc1-n1nc(C)cc1C | -16 | 11 | 1% | 5 | 5%
CN1C(=O)/C(=C\c2ccco2)N=C1c1ccc(Cl)cc1Cl | 0 | 74* | 21% | 28* | 4%
COc1ccc(-c2coc3cc(O)c(OC)cc3c2=O)cc1 | 112 | / | 81% | / | 99%
COC(=O)[C@@]1(C#N)CC(=O)N([C@@H](C)c2ccccc2)[C@H]1c1ccc(OC)cc1 | -3 | / | / | / | /
Cc1cc(S(=O)(=O)NCc2ccco2)c(C)s1 | 10 | 18 | 7.4µM* | -1 | 5%
Cc1cc(-c2ccccc2)nc2[n+]1CCN2C | -84* | -10 | / | -5 | /
COc1cccc(C(=O)N=c2sc3cc(S(C)(=O)=O)ccc3n2C)c1 | 16 | 80* | 13µM* | 28* | 99%
CC(=O)CSc1nnc(CN2C(=O)CSc3ccc(C(F)(F)F)cc32)n1C | 0 | 5 | 4% | 1 | -4%
CCc1nnc(NC(=O)c2ccc(COc3ccc(C)cc3)o2)s1 | -5 | -8 | ? | 4 | 22%
Cc1ccccc1N=C1Nc2ccccc2CS1 | -2 | 122* | 438% | 29* | 165%
O=C(O)c1ccc(COc2ccc3ccccc3c2/C=C2/NC(=O)N(Cc3ccc(F)cc3)C2=O)cc1 | 5 | 2 | 32% | 7 | 8.3µM*
COCCNC(=O)C(c1ccc(F)cc1)N(C(=O)CCC(=O)Nc1ccccn1)c1ccc(C)cc1 (centres undefined) | -24 | 3 | 1.3µM* | -1 | -8%
COc1cc(Cl)ccc1NC(=O)COc1ccccc1C(=O)NN | -25 | -11 | ? | 11 | ?
O=[N+]([O-])c1ccc(COc2cccc(CN3CCOCC3)c2)cc1 | -12 | / | / | / | /
CCOC(=O)c1ccc(NC(=O)CSc2nnc(NC(=O)c3ccc(S(=O)(=O)N4CCOCC4)cc3)s2)cc1 | 29 | -6 | 5% | -3 | -5%
COC(=O)c1ccc(NC(=O)C(=O)c2cn(CC(=O)N3CCOCC3)c3ccccc23)cc1 | 4 | -2 | ? | -11 | 14%
COC(=O)c1ccc(N)c(N=CC2=C(O)CC(C)(C)CC2=O)c1 | 4 | 19* | 62% | 50* | 25%
COc1ccc(CN(CCO)CCO)cc1[N+](=O)[O-] | -12 | -11 | 34% | -3 | 9%
COCC(=O)n1nc(-c2ccc(C)cc2)nc1NCc1ccc(F)cc1 | -16 | 86* | 1% | 12* | 0%[5.75 µM]
COc1cccc(Nc2nc(CN3CCOCC3)nc3sc4c(c23)CCCC4)c1 | -12 | -8 | ? | -3 | 15µM*
SMILES | HCMV antiviral | Shiga inhibitor | Pf growth 96h | Cycloheximide cs | Pf growth 48h
CC1CCCN(C(=O)COC(=O)c2cccc(NS(=O)(=O)c3ccccc3)c2)C1 (centres undefined) | -18 | / | 18% | / | 4%
Cc1ccc(S(=O)(=O)N(C)C[C@@H]2OCCCC[C@H](C)Oc3ccc(NC(=O)Nc4ccc(F)cc4)cc3C(=O)N([C@H](C)CO)C[C@H]2C)cc1 | -19 | / | / | / | /
N#CCCn1nc(-c2ccc(Cl)cc2)cc1Nc1ccccc1NC(=O)C(F)(F)F | 27 | -1 | 12µM* | 3 | -7%
O=C(Nc1ccc(N2CCCC2)cc1)c1ccc(Br)cc1 | 104 | 19 | 0% | 12* | 13µM*
O=C(NCC1CCCO1)c1ccc2c(=O)n(CC3CCCO3)c(SCC(=O)N3CCCC3)nc2c1 (centres undefined) | ? | 24 | ? | 6 | ?
OC(c1cccc(OCc2ccccc2)c1)c1nnc(-c2ccccc2)o1 (centres undefined) | ? | -4 | 4% | 3 | 11%
O=c1[nH]c(=S)n(-c2ccc(Br)cc2)c(O)c1C=Nc1ccc(N2CCOCC2)cc1 | -29 | 0 | -13% | 16* | 41%
CN1OC(C)(CC(=O)NCc2ccccc2)N=C1c1ccccc1 (centres undefined) | -8 | / | / | / | /
CCOc1ccc(NC(=O)c2ccc(-c3nc(COc4ccccc4)c(C)o3)cc2)cc1 | -9 | / | / | / | /
Clc1ccc(COc2ccccc2CNCc2cccnc2)cc1 | -30 | -13 | 4.7µM* | -5 | /
COc1ccc(NC(=O)CN(C)C(=O)c2cc(-c3ccncc3)nc3ccccc23)cc1 | -14 | -9 | ? | -1 | ?
CC(=O)n1nc(-c2cccnc2)nc1NCc1ccc(F)cc1 | 0 | / | / | / | /
O=C(Cc1ccc(-n2cccc2)cc1)N1CCc2ccccc21 | 21 | 47 | ? | 20* | /
Cc1cc(C)c2sc(N(CCN(C)C)C(=O)c3ccc4ccccc4c3)nc2c1 | + | 37 | -8% | 18 | -21%
C/C(=N\Nc1cc(C)nc(-c2ccccc2)n1)c1cccc([N+](=O)[O-])c1 | -2 | 1 | 0.41µM* | 5 | 12µM*
Cc1ccc(S(=O)(=O)N2CCC(C(=O)N3CCN(c4ccccn4)CC3)CC2)cc1 | -33 | 15 | ? | -2 | ?
CCc1ccc(OCC(=O)NC(=S)Nc2ccc(F)cc2)c(Br)c1 | -5 | -5 | 45% | 3 | 22%
Cc1ccc(-c2nnc(Nc3ccc(F)cc3)c3ccccc23)cc1S(=O)(=O)N1CCN(C)CC1 | -102* | / | / | / | /
Cc1ccc(NS(=O)(=O)c2ccc(NC(=O)C(C)Sc3ccc(Cl)cc3)cc2)c(C)c1 (centres undefined) | -12 | -9 | 41% | -1 | -23%
O=C(C1=C[C@@H](c2ccccc2)C[C@@H](OCc2ccc(CO)cc2)O1)N1CCCCCCC1 | -5 | -4 | 8.3µM* | 2 | ?
CS(=O)(=O)c1ccccc1-c1nc(-c2ccc(C(F)(F)F)cc2)no1 | 37 | 60* | 52% | 21* | -5%
Cn1/c(=N/NC(=O)c2ccccc2F)sc2ccccc21 | 12 | 79* | 171% | 35* | 116%
Cc1ccsc1CN(C)C(=O)C(NC(=O)c1cccc(S(=O)(=O)N2CCOCC2)c1)C(C)C (centres undefined) | -15 | / | ? | / | 13µM*
COc1ccccc1N1CCN(C(=O)CCNC(=O)c2ccco2)CC1 | 42 | / | 37% | / | 43%
COc1cc(-c2nnc(SCC(=O)Nc3ccc(F)c(Cl)c3)o2)cc(OC)c1OC | 11 | / | / | / | /
